Source: PubChem BioAssay (National Center for Advancing Translational Sciences (NCATS))
Pf growth 96h: P. falciparum growth inhibition at 96 hours | P. falciparum luciferase reporter growth, 96 h | Potency, µM (series often up to 28.7 µM), without a hit: at the highest dose activity change, negative = inhibition, hits mostly inhibitors | hit rate 6.9% among 320,000 | AID 504834; also: potency is read from the fitted curve at half-maximal effect; % is scaled to controls: 0 for no effect and ±100 for the full control effect
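Luminescence readout: decreased luciferase signal marks inhibited growth of reporter-expressing P. falciparum in infected red cells (2% hematocrit, 0.05% parasitemia final), exposed to compound two generations (96 h, 37 C, 5% CO2).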
CHX counter: counter-screen hit for Shiga toxin inhibitors, cycloheximide | max response, % | cell reporter, cycloheximide protein synthesis inhibition counterscreen | hit rate 12% among 300,000; in the data active = max response mostly above about 13%, no sharp cut-off; inactive = mostly below about 14%; also: read at 38.3 µM for the half of the compounds with a filed dose; 0% is about no effect
FBPA Giardia inh: inhibitors of Giardia lamblia fructose-1,6-bisphosphate aldolase | A8B2U2 | Potency, µM (top dose mostly 59.6 µM), for inactives: top-dose activity, negative = inhibition, actives largely listed as inhibitors | hit rate 0.71% among 290,000 | AID 2451 | purified Giardia FBPA; also: potency is read from the fitted curve at half-maximal effect; % is scaled to controls: 0 for no effect and ±100 for the full control effect; nearly all actives have a fitted effect of over 55% in size
Target sequence (A8B2U2 whole entry, looked up): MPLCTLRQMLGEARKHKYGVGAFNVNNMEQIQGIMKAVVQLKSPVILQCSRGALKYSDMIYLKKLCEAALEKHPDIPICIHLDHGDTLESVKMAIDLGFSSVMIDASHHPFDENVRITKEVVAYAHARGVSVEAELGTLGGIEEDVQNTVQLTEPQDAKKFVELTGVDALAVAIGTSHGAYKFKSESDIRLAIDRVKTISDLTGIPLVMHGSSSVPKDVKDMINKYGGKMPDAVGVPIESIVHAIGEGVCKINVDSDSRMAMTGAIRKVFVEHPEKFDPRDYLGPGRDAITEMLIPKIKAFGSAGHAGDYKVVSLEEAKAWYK
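Giardia FBPA (40 nM reagent) was preincubated 10 min at RT with compound (up to 57.5 uM final), then substrate plus GAPDH/TPI/NAD/arsenate coupling system with diaphorase/resazurin was added; resorufin fluorescence (525/598 nm) was read after 20 min.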
Shiga inhibitor: blocks Shiga toxin action in Vero cells; Vero cells, Shiga toxin protein synthesis inhibition reporter; inhibition, % at 38.7 µM; hit rate 9.2% among 290,000; in the data active = inhibition mostly above about 28%, no sharp cut-off; inactive = mostly below about 43%; also: 0% is about no effect
NS1 function inh: influenza NS1 inhibition. Potency, µM (doses to about 46.1 µM), without a hit: top-dose activity, positive = more growth. hit rate 0.4% among 270,000. AID 2326; calls by dose curve; also: potency is read from the fitted curve at half-maximal effect; actives are rising curves; nearly all actives have a fitted effect of over 50% in size
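Growth recovery, yeast-based: influenza A NS1 expressed in S. cerevisiae causes slow growth, and suppressors are detected by OD600. The parent strain without NS1 is used as positive control.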
Pf growth 48h: inhibits P. falciparum growth in the first generation, 48 h; P. falciparum luciferase growth in erythrocytes, 48 h; Potency, µM (series often up to 28.7 µM), inactives show at the highest dose activity change, negative = inhibition, actives largely listed as inhibitors; hit rate 5.9% among 310,000; also: potency is read from the fitted curve at half-maximal effect; % is scaled to controls: 0 for no effect and ±100 for the full control effect
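A one-generation exposure of luciferase-tagged malaria parasites in RPMI 1640/Albumax erythrocyte culture, 37 C and 5% CO2. Inhibition is inferred from decreased luminescence after adding detection reagent.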
Active calls of the source: *; ? = inconclusive; . = no result shown; + = active, no number; [ ] = another dose, or the depositor's remark. Rows were chosen to be rich in hits. Some 21% of all compounds tested hit in one or more screens of this group. Unless noted, calls follow the shape of the dose curve; as a rule, active = well fitted curve in the direction sought with a large enough effect; inconclusive = small, poorly fitted or top-dose-only effect, or another doubt; inactive = no such curve, though single readings can be large; an effect the other way counts as inactive or inconclusive.

SMILES	Pf growth 96h	CHX counter	FBPA Giardia inh	Shiga inhibitor	NS1 function inh	Pf growth 48h
OCc1nc2ccccc2n1CCCOc1ccc(Br)cc1	.	21*	22%	40*	-60%	19%
C[C@H]1CCCC(=O)CCC/C=C/c2cc(O)cc(O)c2C(=O)O1	13µM*	-3	4%	-11	-45%	.
Cc1c(C)c2cccnc2c2ncccc12	?	.	.	.	.	1.9µM*
O=C(/C=C/c1cccc(C(F)(F)F)c1)Nc1cccc(C(F)(F)F)c1	?	-2	-7%	19	-68%	7.4µM*
CCOC(=O)c1nn(-c2ccc(C)c(C)c2)c(=O)c2c(N)scc12	13µM*	-4	?	-22	19%	8%
Oc1ccccc1-c1nc(NCc2ccco2)c2ccccc2n1	?	25*	-1%	36*	-1%	-22%
CCOc1[nH]n(-c2ccccc2)c(=O)c1C=NCc1cccnc1	19µM*	9	-1%	-6	.	?
Cc1ccc(S(=O)(=O)N2CCCC2)cc1C(=O)NCC(C)(C)N1CCOCC1	-10%	.	.	.	.	-4%
N#CC1=C(N)C(C#N)(C#N)C(c2cccnc2)C2CN(C(=O)OCc3ccccc3)CC=C12 (stereo not given)	9.3µM*	-2	0%	-4	16%	?
CC(=O)c1ccc(NCCC(=O)c2ccccc2)cc1	-5%	11	4%	23	2%	48%
Cc1cccc(NC(=O)CCS(=O)(=O)c2ccccc2)n1	39%	24	10%	54*	6%	29%
COCCCn1c(SC(C)C(=O)Nc2c(C)n(C)n(-c3ccccc3)c2=O)n[nH]c1=O (stereo not given)	0%	.	.	.	.	?
CCOc1cc(/C=C2\N=C(SC(C)C(N)=O)N(c3ccc(OC(F)F)cc3)C2=O)ccc1O (stereo not given)	1.2µM*	1	.	-7	15%	47%
Cc1cc(C)c(-c2c(O)c3c(n(C)c2=O)CC(C)(C)CC3=O)c(C)c1	5.9µM*	-3	5%	-4	-23%	?
Cc1ccnc(NC(=O)c2ccc(S(=O)(=O)NCc3ccco3)cc2)c1	37%	.	.	.	.	38%
O=C(CNC(=O)C1CCCCC1)Nc1ccc(Cl)cc1	34%	23*	2%	30*	7%	40%
CCn1c(C)cc(C=C2C(=O)c3ccccc3C2=O)c1C	5%	62*	-26%	82*	-10%	-81%
O=C1COc2ccc(NC(=O)c3ccccc3C(=O)O)cc2N1	37%	-5	-4%	-4	13%	0%
O=C(Nc1cccnc1)c1ccccc1-c1nc(-c2ccccc2F)no1	?	6	-1%	2	-49%	.
O=C(c1ccc2nc(Cc3cccc(Cl)c3)oc2c1)N1CCC[C@H]1CO	-26%	17	.	10	-1%	-1%
CC[C@H](C)[C@H](NC(=O)[C@H](CO)NC(=O)[C@H](C)NC(=O)[C@H](C)NC(=O)[C@H](CCC(N)=O)NC(=O)[C@H](CCCCN)NC(=O)[C@H](CCCN=C(N)N)NC(=O)[C@@H](N)CS)C(=O)N[C@@H](CCCCN)C(=O)N[C@H](C(=O)N[C@@H](C)C(=O)N[C@H](C(=O)N[C@@H](CO)C(=O)O)C(C)C)C(C)C	.	-5	4%	13	.	.
Cc1ccc(Cl)cc1NC1=C/C(=N\S(=O)(=O)c2cccs2)c2ccccc2C1=O	0.15µM*	-1	0.28µM*	-10	-51%	.
O=C(O)CC1(CC(=O)NCc2csc(-c3cccs3)n2)CCCCC1	8%	-1	10%	10	1%	6%
Cc1ccc(CNC(=O)[C@@H]2C[C@H]2[C@@H](NP(=O)(c2ccccc2)c2ccccc2)c2ccccc2)o1	.	.	5%	.	.	.
Cc1ccc(-c2nc3ccc(Cl)cc3n2OC(C)C(=O)O)cc1 (stereo not given)	13%	36*	-27%	83*	4%	24%
SMILES	Pf growth 96h	CHX counter	FBPA Giardia inh	Shiga inhibitor	NS1 function inh	Pf growth 48h
O=C(CSc1ncnc2ccccc12)c1cccs1	233%	14	-5%	31	.	418%
CCC(C)c1ccc(O)c(NC(=O)c2cccnc2)c1 (stereo not given)	?	-2	-2%	-15	-107%	.
CCC(C)(C)n1nnnc1C(c1ccc(OC)c(OC)c1)N1CCN(c2ccc(OC)cc2)CC1 (stereo not given)	2%	1	?	17	-48%	.
Cc1c(C(=O)NCC2CCCO2)oc2ccc(Br)cc12 (stereo not given)	96%	.	.	.	.	71%
Fc1cccc(Cn2ccc(-c3ccc4c(c3)OCO4)n2)c1	63%	57*	-5%	99*	-12%	62%
CN(CC(=O)Nc1ccccc1Br)C(=O)CCSc1ccc(F)cc1	15%	.	.	.	.	?
CC(C)(C)S(=O)(=O)c1ccccc1C(=O)O	9.3µM*	3	3%	-13	7%	159%
Cc1cc(C)nc(SCC(=O)c2c(N)n(C)c(=O)n(C)c2=O)n1	.	-3	-12%	-13	3%	25%
O=C(CN1CCN(S(=O)(=O)c2ccccc2Cl)CC1)NCC1(N2CCOCC2)CCCCC1	?	.	.	.	.	12µM*
O=C(O)c1cccc(NC2=C(n3nnc4ccccc43)C(=O)c3ccccc3C2=O)c1	1.9µM*	-1	?	6	1%	5.2µM*
O=S(=O)(c1ccc2c(c1)C(O)c1ccccc1CC2)C(F)(F)F (stereo not given)	3.3µM*	.	.	.	.	7.4µM*
O=C(Nc1ccc(Oc2ccccc2)nc1)C1CCCCN1Cc1ccc(OCCO)cc1 (stereo not given)	?	22*	-12%	1	21%	?
O=C(c1ccc([N+](=O)[O-])o1)N1CCc2ccccc2C1	5.2µM*	-3	-5%	-7	-79%	?
CCN(CC(=O)NCc1ccc(Cl)cc1)C(=O)c1cccc(S(=O)(=O)Nc2ccc(OC)cc2)c1	-1%	.	.	.	.	?
COc1ccc(CCN2C(=O)N[C@@H](CCC(=O)O)C2=O)cc1	32%	-5	-3%	-10	3%	-2%
COCCN1C(=O)c2cc(C(=O)Nc3cccc(F)c3)ccc2C1Nc1cccc(F)c1 (stereo not given)	?	-4	4%	-12	0%	-15%
CCC(=O)O[C@H](CC(=O)O)C[N+](C)(C)C	.	.	0%	.	.	.
Cn1c(=O)c(NCCc2ccccc2)c2c3c(cccc31)C(=O)c1ccccc1-2	9.3µM*	-6	-1%	-12	10%	.
C/C(CCc1ccc2c(c1)OCO2)=N\NC(=O)c1ccc(C)cc1C	25%	39*	-7%	77*	3%	26%
Cc1cc(N/N=C/c2ccc(O)cc2O)nc(-c2ccccc2O)n1	?	59*	11%	+	13%	2.6µM*
Cc1cc(C)nc(NC(=O)c2cccs2)n1	88%	12	4%	34	-63%	30%
CCN(CC(=O)NC1CC1)S(=O)(=O)c1ccc(OC)cc1	?	5	.	-14	9%	-13%
COc1ccc(CCC(=O)Nc2ccc3c(c2)OCO3)cc1	?	11	-2%	16	0%	-9%
N[C@H](Cc1c[nH]c2ccccc12)P(=O)(O)O	.	.	.	.	-3%	.
